According to PubChem BioAssay (NCI):
“And” between values parts separate entries of the source, which are not always exact repeats. Identical values can stand only once. About 83,000 compounds went through this panel and 20% of them were active in at least one assay; those are over-represented in the sample as a whole.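 Assay: single dose, 48 h. Readout: percent growth (0 = no net growth; negative = cell death). Active: <10.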 The source made the active and inactive calls.

Experiments:
Assay in all cases: NCI-60 one-dose screen, 48 h (100 = growth as untreated, 0 = no growth, -100 = all killed)
[1] = test system: NCI-H23 lung; settings: 10 µM unless noted
[2] = test system: NCI-H226 lung; settings: 10 µM unless noted
[3] = test system: NCI-H322M lung; settings: 10 µM unless noted
[4] = test system: HOP-62 NSCLC; settings: 10 µM unless noted
[5] = test system: NCI-H460 lung; settings: 10 µM unless noted
[6] = test system: HOP-92 NSCLC
[7] = test system: NCI-H522 lung; settings: 10 µM unless noted
[8] = test system: A549/ATCC NSCLC; settings: 10 µM unless noted
[9] = test system: 786-0 renal; settings: 10 µM unless noted
[10] = test system: COLO 205 colon; settings: 10 µM unless noted

Measured: growth

Cc1ccc(C(=O)OC(C(=O)O)C(OC(=O)c2ccc(C)cc2)C(=O)O)cc1 (stereo unspecified) (tested in a mixture with another compound)
inactive: [1] 41.4% | [2] 51.1% | [3] 83.2% | [4] 66.1% | [5] 52.4% | [6]; 10 µM 17.7% | [7] 52.6% | [8] 71% | [9] 46% | [10] 48.9%

Oc1cccc2cccnc12
inactive: [1] 102% and 109% and 104% | [2] 94.5% and 98.1% and 98.6% | [3] 104% and 111% and 95.5% | [4] 94.7% and 98.3% and 104% | [5] 83.7% and 104% and 102% | [6]; 10 µM 89.1% | [7] 10.8% and 103% | [8] 100% and 105% and 111% | [9] 106% and 105% | [10] 65% and 105% and 102%

C[C@H]1CCC/C=C/[C@@H]2C[C@H](O)C[C@H]2[C@H](O)/C=C/C(=O)O1
active: [1] -1.79% | [2] -36.3% | [3] 5.77% | [4] 4.67% | [5] 8.73% | [7] -43.6% | [9] -37.3% | [10] -75.4%
inactive: [8] 13.1%

CC[n+]1c(-c2ccccc2)c2cc(N)ccc2c2ccc(N)cc21
inactive: [2] 25.2% | [3] 25.9% | [8] 30.2% | [9] 15.6%
active: [1] -9.43% | [4] 1.84% | [5] 3.56% | [7] -28.2% | [10] -27.9%

COc1ccccc1/C=C(/C)[N+](=O)[O-]
inactive: [1] 88.3% and 90.8% | [2] 100% and 105% | [3] 92.7% and 92.2% | [4] 109% and 83.1% | [5] 87.3% and 107% | [6]; 10 µM 96.5% | [7] 50% and 84.5% | [8] 93.3% and 76.9% | [9] 82.2% and 101% | [10] 67.4% and 106%

Cc1cc(N=Nc2ccccc2C)ccc1N
inactive: [1] 79.6% | [2] 71.1% | [3] 89.2% | [4] 69.3% | [5] 80.7% | [6]; 10 µM 48.8% | [7] 57.6% | [8] 47.6% | [10] 111%
active: [9] -13.5%

CCC1(O)CC(OC2CC(N(C)C)C(OC3CC4OC5CC(=O)C(C)OC5OC4C(C)O3)C(C)O2)c2c(cc3c(c2O)C(=O)c2c(O)ccc(O)c2C3=O)C1C(=O)OC (stereo unspecified)
active: [1] -52.5% | [2] -8.6% | [3] -32.4% | [4] -26% | [5] -26.3% | [7] -75.4% | [8] 1.52% | [9] -35.6% | [10] -52.1%

COc1cccc2c1cc([N+](=O)[O-])c1c(C(=O)O)cc3c(c12)OCO3
inactive: [1] 56.4% and 93% | [2] 79.8% and 107% | [3] 50.4% and 99% | [4] 82.4% and 101% | [5] 33.5% and 106% | [6]; 10 µM 84% | [7] 35% and 63.9% | [8] 76.6% and 116% | [9] 77.3% and 98.8%
active: [10] -25.3% and -56.5%

CC1=C(CO)C2=C(C)C3(CC3)[C@@](C)(O)C(=O)C2=C1
active: [1] -18.2% | [2] -28.6% | [3] -24.9% | [4] -36% | [5] -1.95% | [7] -81.7% | [8] 2.23% | [9] -21.3% | [10] -40.1%

O=C1c2ccccc2C(=O)C(Cl)C1Cl (stereo unspecified)
inactive: [1] 83.8% | [3] 96.1% | [4] 87.9% | [5] 101% | [8] 104% | [9] 16.8%
active: [2] -74.2% | [6]; 10 µM -62.4% | [7] -65% | [10] -94.3%

COC1=C(C)C(=O)C2=C(C1=O)C(CO)N1C(C#N)C3CC4C(C1C2N1CCOC41)N3C (stereo unspecified)
active: [1] -45.1% | [2] -14.5% | [3] -23.7% | [4] -42% | [5] -14.9% | [7] -83.2% | [8] -3.64% | [9] -21.9% | [10] -74.5%

CO[C@H](/C(C)=C/C=C/C(C)=C/c1coc(C)n1)[C@H](C)[C@H]1C[C@@H](O)[C@@]2(C)O[C@H]2/C=C/[C@@H](C)[C@@H]2C[C@@H](CC(=O)O2)C[C@H]2O[C@@H]2C(=O)O1
active: [5] 8.2% | [7] -33.1% | [10] -28.7%
inactive: [1] 24.4% | [2] 34.8% | [3] 42.9% | [4] 11.1% | [8] 42.9% | [9] 15.6%

CC1=C2C(=O)[C@H]3[C@@H](CC=C4C[C@@H](O)CC[C@@]43C)[C@@H]2CC[C@]12O[C@@H]1C[C@H](C)CN[C@H]1[C@H]2C
inactive: [1] 106% | [2] 95.3% | [3] 86.4% | [4] 50.9% | [5] 100% | [8] 89.7% | [9] 127% | [10] 103%

Cc1c(N)nc([C@H](CC(N)=O)NC[C@H](N)C(N)=O)nc1C(=O)N[C@H](C(=O)N[C@H](C)[C@@H](O)[C@H](C)C(=O)N[C@H](C(=O)NCCc1nc(-c2nc(C(=O)NCCC[S+](C)C)cs2)cs1)[C@@H](C)O)C(OC1OC(CO)C(O)C(O)C1OC1OC(CO)C(O)C(OC(N)=O)C1O)c1cnc[nH]1 (stereo partly specified)
inactive: [1] 37.9% [2.5 µM] | [2] 37.2% [2.5 µM] | [3] 97.1% [2.5 µM] | [4] 43.9% [2.5 µM] | [5] 23.1% [2.5 µM] | [7] 57.3% [2.5 µM] | [8] 52.9% [2.5 µM] | [9] 27.9% [2.5 µM] | [10] 87.7% [2.5 µM]
active: [6]; 2.5 µM -4.74%

CC[C@@]1(O)C[C@H](OC2CC(N(C)C)C(O)C(C)O2)c2c(O)c3c(c(O)c2[C@H]1OC1CC(N(C)C)C(O)C(C)O1)C(=O)c1cccc(O)c1C3=O (stereo partly specified)
active: [1] -37.2% | [2] -16.2% | [3] -31.5% | [4] -20.2% | [5] -4.36% | [7] -65% | [8] 1.57% | [9] -2.72% | [10] -20.5%
